{"source": "PubChem BioAssay (NCATS)", "key": {"[1]": {"experiment": "NS1 protein of Zika virus - qHTS assay to identify small molecule inhibitors in human HEK 293 cells (AID 1347053); further: nearly all actives have a fitted effect of over 55% in size", "how_it_was_run": "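HEK 293; 20 h pre-culture, 37 C/5% CO2; cpd 1 h pre-infection; ZIKV MR766, MOI = 0.5, 24 h, 37 C; TR-FRET NS1 readout (two anti-NS1 Abs); norm. to no-virus vs infected.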"}, "[2]": {"molecular_target": "T1, Tyrosine-protein phosphatase non-receptor type substrate 1 (Homo sapiens) + Leukocyte surface antigen CD47 (Homo sapiens) (UniProt P78324+Q08722)", "T1 sequence (P78324 whole entry, looked up)": "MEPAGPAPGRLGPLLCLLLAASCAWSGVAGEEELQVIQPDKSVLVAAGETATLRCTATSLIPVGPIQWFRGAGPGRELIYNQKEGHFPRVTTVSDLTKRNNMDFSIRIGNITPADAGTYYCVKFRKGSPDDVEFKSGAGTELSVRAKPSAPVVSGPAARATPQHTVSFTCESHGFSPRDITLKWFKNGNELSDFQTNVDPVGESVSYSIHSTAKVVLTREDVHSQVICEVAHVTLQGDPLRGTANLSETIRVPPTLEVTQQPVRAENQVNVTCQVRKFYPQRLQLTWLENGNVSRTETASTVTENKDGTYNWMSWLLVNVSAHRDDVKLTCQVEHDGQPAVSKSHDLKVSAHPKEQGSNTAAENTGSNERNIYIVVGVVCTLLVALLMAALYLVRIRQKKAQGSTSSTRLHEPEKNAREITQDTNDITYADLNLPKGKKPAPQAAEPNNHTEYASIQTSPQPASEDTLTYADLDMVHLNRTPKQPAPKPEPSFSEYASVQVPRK", "T1 sequence (Q08722 whole entry, looked up)": "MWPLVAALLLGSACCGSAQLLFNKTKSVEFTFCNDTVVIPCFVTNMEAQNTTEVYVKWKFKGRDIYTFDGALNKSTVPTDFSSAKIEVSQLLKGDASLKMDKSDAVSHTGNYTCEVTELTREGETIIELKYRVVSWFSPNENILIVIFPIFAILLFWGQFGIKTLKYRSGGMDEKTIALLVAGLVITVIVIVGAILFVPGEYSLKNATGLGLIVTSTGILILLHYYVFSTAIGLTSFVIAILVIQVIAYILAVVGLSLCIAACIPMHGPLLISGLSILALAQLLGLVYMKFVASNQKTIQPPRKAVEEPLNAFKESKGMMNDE", "experiment": "CD47-SIRPalpha protein protein interaction - LANCE assay qHTS validation (AID 1347057; active means well fitted curve in the direction sought with a large enough effect in the signal ratio, with a control signal flat, not every such curve was filed as active; the % refers to the signal ratio)", "how_it_was_run": "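First, His-tagged CD47 and Eu-labelled anti-His antibody met the compound for 30 min; next, site-specifically biotinylated SIRPalpha was added for 30 min; finally streptavidin-APC was added before reading the TR-FRET ratio.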"}, "[3]": {"molecular_target": "T1, Tyrosine-protein phosphatase non-receptor type substrate 1 (Homo sapiens) + Leukocyte surface antigen CD47 (Homo sapiens)", "experiment": "CD47-SIRPalpha protein protein interaction - HTRF assay qHTS validation (AID 1347058; active means well fitted curve in the direction sought with a large enough effect in the signal ratio, not every such curve was filed as active; the % refers to the signal ratio)", "how_it_was_run": "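TR-FRET read (Ch1/Ch2 ratio) of soluble extracellular CD47 and Avi-biotinylated SIRPalpha domains in PBS pH 7.4 with 0.05% IGEPAL; 7-point compound titration. Sequential 30 min room-temperature steps; non-biotinylated SIRPalpha as control inhibitor.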"}, "[4]": {"molecular_target": "T1, Tyrosine-protein phosphatase non-receptor type substrate 1 (Homo sapiens) + Leukocyte surface antigen CD47 (Homo sapiens)", "experiment": "CD47-SIRPalpha protein protein interaction - Alpha assay qHTS validation (AID 1347059);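 further: bead proximity luminescence from CD47 binding SIRPalpha after compound preincubation with SIRPalpha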", "how_it_was_run": "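Soluble extracellular domains: Avi-tag biotinylated SIRPalpha (25 nM) preincubated 30 min RT with compound, then 6His-CD47 (12.5 nM) 30 min; Ni-NTA acceptor and streptavidin donor beads (10 ug/mL) 30 min, AlphaScreen read. PBS pH 7.4, 0.05% IGEPAL.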"}, "[5]": {"molecular_target": "Parathyroid hormone/parathyroid hormone-related peptide receptor (Homo sapiens) (UniProt Q03431)", "sequence (Q03431 whole entry, looked up)": "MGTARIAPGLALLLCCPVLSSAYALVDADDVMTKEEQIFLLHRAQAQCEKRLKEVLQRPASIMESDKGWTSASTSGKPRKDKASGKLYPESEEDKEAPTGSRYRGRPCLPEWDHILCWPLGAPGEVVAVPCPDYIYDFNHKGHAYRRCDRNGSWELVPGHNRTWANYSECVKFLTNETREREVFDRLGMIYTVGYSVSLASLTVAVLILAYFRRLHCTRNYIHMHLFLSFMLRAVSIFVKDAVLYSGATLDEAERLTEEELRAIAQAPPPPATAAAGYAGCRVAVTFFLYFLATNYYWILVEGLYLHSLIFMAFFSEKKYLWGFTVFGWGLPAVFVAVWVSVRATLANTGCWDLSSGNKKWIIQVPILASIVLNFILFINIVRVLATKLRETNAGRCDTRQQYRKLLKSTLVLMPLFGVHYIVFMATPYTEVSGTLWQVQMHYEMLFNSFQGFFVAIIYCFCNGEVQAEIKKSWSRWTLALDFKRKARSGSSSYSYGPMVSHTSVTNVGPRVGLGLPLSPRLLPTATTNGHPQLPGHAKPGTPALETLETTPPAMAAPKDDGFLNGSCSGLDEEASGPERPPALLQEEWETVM", "experiment": "qHTS for PTHR1 Agonists: Optimization Screen against the NCGC LOPAC library (AID 1347079)", "how_it_was_run": "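Compounds were tested across a qHTS titration. PTHR1-expressing GP2 cells report cAMP rises via GloSensor luminescence after 1 hr compound exposure at 37C with IBMX present.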"}, "[6]": {"molecular_target": "N-terminal Xaa-Pro-Lys N-methyltransferase 1 (Homo sapiens) (UniProt Q9BV86)", "sequence (Q9BV86 whole entry, looked up)": "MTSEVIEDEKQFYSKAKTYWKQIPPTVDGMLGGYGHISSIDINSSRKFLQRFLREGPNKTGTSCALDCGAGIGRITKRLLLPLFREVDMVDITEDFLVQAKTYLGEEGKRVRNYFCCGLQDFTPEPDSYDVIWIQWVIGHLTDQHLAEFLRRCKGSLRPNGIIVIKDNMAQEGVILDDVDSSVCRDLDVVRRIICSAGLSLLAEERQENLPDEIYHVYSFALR", "experiment": "qHTS Assay for Inhibitors of N-terminal methyltransferase 1 (NTMT1): LOPAC validation of the NTMT1 SAHH-coupled ThioGlo3 Assay (AID 1347143); further: nearly all actives have a fitted effect of over 70% in size", "how_it_was_run": "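Fluorescence read-out (excitation 340nm, emission 450nm) of SAH-derived thiol, measured via SAHH coupling and ThioGlo3, taken immediately and after a 30 min room-temperature reaction, then normalized to the background read. Enzyme: NTMT1 at 125nM; cofactor SAM 100uM in the added reagent.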"}, "[7]": {"molecular_target": "Lysine-specific demethylase 5B (Homo sapiens) (UniProt Q9UGL1)", "sequence (Q9UGL1 whole entry, looked up)": "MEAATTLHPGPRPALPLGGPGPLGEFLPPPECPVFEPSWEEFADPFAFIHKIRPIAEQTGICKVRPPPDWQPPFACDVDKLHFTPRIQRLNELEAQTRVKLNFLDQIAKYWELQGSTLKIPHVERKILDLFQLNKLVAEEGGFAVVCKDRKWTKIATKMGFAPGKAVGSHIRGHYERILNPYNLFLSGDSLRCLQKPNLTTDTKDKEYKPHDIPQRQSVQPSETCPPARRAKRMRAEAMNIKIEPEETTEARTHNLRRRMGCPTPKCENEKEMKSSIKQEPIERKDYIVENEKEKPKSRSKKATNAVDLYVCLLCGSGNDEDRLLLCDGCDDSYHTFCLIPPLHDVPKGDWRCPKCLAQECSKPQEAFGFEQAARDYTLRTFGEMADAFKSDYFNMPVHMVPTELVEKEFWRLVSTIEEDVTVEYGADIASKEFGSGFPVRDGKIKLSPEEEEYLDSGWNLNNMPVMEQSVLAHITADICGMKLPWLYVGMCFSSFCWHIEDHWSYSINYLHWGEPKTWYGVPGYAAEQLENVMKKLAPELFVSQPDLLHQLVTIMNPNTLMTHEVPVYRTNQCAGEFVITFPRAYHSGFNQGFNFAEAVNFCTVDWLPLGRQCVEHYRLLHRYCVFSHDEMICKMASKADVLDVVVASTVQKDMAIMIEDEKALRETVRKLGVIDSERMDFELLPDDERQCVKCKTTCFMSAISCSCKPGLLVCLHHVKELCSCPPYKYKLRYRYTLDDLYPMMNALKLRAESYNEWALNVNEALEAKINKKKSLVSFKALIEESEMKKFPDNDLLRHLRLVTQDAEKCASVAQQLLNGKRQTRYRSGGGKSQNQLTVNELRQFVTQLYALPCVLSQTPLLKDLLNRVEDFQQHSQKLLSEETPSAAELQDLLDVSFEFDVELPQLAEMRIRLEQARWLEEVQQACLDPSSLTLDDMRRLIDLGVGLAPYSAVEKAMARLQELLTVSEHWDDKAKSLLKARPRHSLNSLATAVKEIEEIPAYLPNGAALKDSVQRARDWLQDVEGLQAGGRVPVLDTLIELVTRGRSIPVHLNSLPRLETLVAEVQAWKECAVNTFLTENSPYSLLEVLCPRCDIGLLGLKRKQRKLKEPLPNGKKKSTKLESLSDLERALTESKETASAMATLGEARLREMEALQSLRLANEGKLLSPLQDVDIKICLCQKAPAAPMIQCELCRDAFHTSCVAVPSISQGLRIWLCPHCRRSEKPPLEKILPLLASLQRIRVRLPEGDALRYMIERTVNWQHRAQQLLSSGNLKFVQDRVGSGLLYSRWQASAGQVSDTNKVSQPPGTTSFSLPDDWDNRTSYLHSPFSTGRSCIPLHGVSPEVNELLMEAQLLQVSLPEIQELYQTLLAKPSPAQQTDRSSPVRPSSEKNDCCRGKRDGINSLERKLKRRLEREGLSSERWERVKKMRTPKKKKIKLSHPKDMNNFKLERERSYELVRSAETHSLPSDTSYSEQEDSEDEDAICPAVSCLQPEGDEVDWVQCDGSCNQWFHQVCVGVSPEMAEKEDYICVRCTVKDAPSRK", "experiment": "Optimization screen for KDM5B Histone Demethylases FDH coupled qHTS against the LOPAC library (AID 1347166)", "settings": "KDM5B demethylation, FDH-coupled NADH fluorescence (FDH is formaldehyde dehydrogenase); at 57.5 µM (top of the series)", "how_it_was_run": "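KDM5BDeltaAP (200nM final) preincubated 10 min with compound, then 12.5uM H3K4Me3, 25uM a-ketoglutarate, ascorbate, Fe(II), NAD+ and FDH added; 50mM HEPES pH 7.5, 0.01% Tween-20. NADH fluorescence (340/450 nm) change over 30 min, room temperature.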"}, "[8]": {"system": "Zika virus NS2B-NS3 protease (unlinked)", "experiment": "Optimization of GU AMC qHTS for Zika virus inhibitors: Unlinked NS2B-NS3 protease assay (AID 1347151); further: nearly all actives have a fitted effect of over 80% in size; further: potency means the concentration at half of the fitted maximal effect", "how_it_was_run": "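Percent inhibition is derived from the 15-min change in AMC fluorescence, normalized against no-inhibitor and no-enzyme controls, then fitted to a 4-parameter Hill curve. Aprotinin was the intraplate control.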"}, "[9]": {"system": "Zika virus NS2B-NS3 protease (unlinked complex)", "experiment": "Confirmatory screen GU AMC qHTS for Zika virus inhibitors (AID 1347153); further: nearly all actives have a fitted effect of over 70% in size", "how_it_was_run": "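Unlinked enzyme 25 nM, Tris pH 8.0/0.01% Tween 20; cpd 15 min RT, dark; + AMC substrate 10 µM (Km 18.3 µM); 340/450 nm read at t0 and 15 min; % inhibition → 4-param fit.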"}, "[10]": {"system": "Zika virus NS2B-NS3 protease", "experiment": "Primary screen GU AMC qHTS for Zika virus inhibitors (AID 1347154); further: nearly all actives have a fitted effect of over 70% in size", "how_it_was_run": "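Unlinked Zika NS2B hydrophilic domain/NS3 protease domain noncovalent complex (25 nM final) in 10 mM Tris-HCl pH 8.0, 0.01% Tween 20, with AMC peptide substrate. Fluorescence (ex 340, em 450 nm) change over 15 min, room temperature; percent inhibition fitted to 4-parameter Hill equation.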"}, "[11]": {"experiment": "Vero cells viability qHTS for Zika virus inhibitors (AID 1347167)", "how_it_was_run": "(§1)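 Counter-screen for cytotoxicity of hits from NS2B-NS3 protease qHTS. Overnight-attached cells (2.5 x 10^5 cells/mL, DMEM/4% FBS) were dosed in titration, incubated 24 to 48 hours, then assayed by CellTiter Glo.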"}, "[12]": {"experiment": "HepG2 cells viability qHTS for Zika virus inhibitors (AID 1347168)", "how_it_was_run": "as §1"}}, "note": "A number with no mark means an inactive call. Results filed as inconclusive are left out. A call without a number means that no potency is given here. Activity calls are given as the source filed them. Unless noted, the call rests on the fitted dose curve; in most records, active means well fitted curve in the direction sought with a large enough effect; inconclusive means small, poorly fitted or top-dose-only effect, or another doubt; inactive means no such curve, though single readings can be large; an effect the other way counts as inactive or inconclusive.", "data": [{"molecule": "OC[C@H]1O[C@H](n2cnc3c(N[C@H]4CCC[C@@H]4O)ncnc32)[C@H](O)[C@@H]1O", "values": [{"measurement": "Potency", "setting": "[1]", "value": "inactive"}, {"measurement": "Potency", "setting": "[2]", "value": "inactive"}, {"measurement": "outcome", "setting": "[3]", "value": "inactive"}, {"measurement": "Potency", "setting": "[4]", "value": "inactive"}, {"measurement": "Potency", "setting": "[5]", "value": "inactive"}, {"measurement": "Potency", "setting": "[6]", "value": "inactive"}, {"measurement": "activity, negative = inhibition", "setting": "[7]", "value": -3.36, "unit": "%"}]}, {"molecule": "N=S(=O)(O)Cc1noc2ccccc12", "values": [{"measurement": "Potency", "setting": "[1]", "value": "inactive"}, {"measurement": "Potency", "setting": "[2]", "value": "inactive"}, {"measurement": "outcome", "setting": "[3]", "value": "inactive"}, {"measurement": "Potency", "setting": "[4]", "value": "inactive"}, {"measurement": "Potency", "setting": "[5]", "value": "inactive"}, {"measurement": "Potency", "setting": "[6]", "value": "inactive"}, {"measurement": "activity, negative = inhibition", "setting": "[7]", "value": 3.62, "unit": "%"}]}, {"molecule": "O=c1[nH]c2cc(Cl)ccc2c(O)c1-c1ccc(Oc2ccccc2)cc1", "values": [{"measurement": "Potency", "setting": "[1]", "value": "inactive"}, {"measurement": "Potency", "setting": "[2]", "value": "inactive"}, {"measurement": "outcome", "setting": "[3]", "value": "inactive"}, {"measurement": "Potency", "setting": "[4]", "value": "inactive"}, {"measurement": "Potency", "setting": "[5]", "value": "inactive"}, {"measurement": "Potency", "setting": "[6]", "value": "inactive"}, {"measurement": "activity, negative = inhibition", "setting": "[7]", "value": -28.1, "unit": "%"}]}, {"molecule": "Cc1cccc(C(=O)NCN2CCN(c3ccccc3C#N)CC2)c1", "values": [{"measurement": "Potency", "setting": "[1]", "value": "inactive"}, {"measurement": "Potency", "setting": "[2]", "value": "inactive"}, {"measurement": "outcome", "setting": "[3]", "value": "inactive"}, {"measurement": "Potency", "setting": "[4]", "value": "inactive"}, {"measurement": "Potency", "setting": "[5]", "value": "inactive"}, {"measurement": "Potency", "setting": "[8]", "value": "26.7 µM (active)"}, {"measurement": "Potency", "setting": "[9]", "value": "inactive"}, {"measurement": "Potency", "setting": "[10]", "value": "inactive"}, {"measurement": "Potency", "setting": "[11]", "value": "inactive"}, {"measurement": "outcome", "setting": "[12]", "value": "inactive"}]}, {"molecule": "CN1C2CCC1CC(OC(c1ccccc1)c1ccccc1)C2", "note": "(configuration not stated)", "values": [{"measurement": "Potency", "setting": "[1]", "value": "inactive"}, {"measurement": "Potency", "setting": "[2]", "value": "inactive"}, {"measurement": "outcome", "setting": "[3]", "value": "inactive"}, {"measurement": "Potency", "setting": "[4]", "value": "inactive"}, {"measurement": "Potency", "setting": "[5]", "value": "inactive"}, {"measurement": "Potency", "setting": "[8]", "value": "inactive"}, {"measurement": "activity, negative = inhibition", "setting": "[7]", "value": -5.47, "unit": "%"}]}, {"molecule": "CN(CC[C@@H](Oc1ccc(C(F)(F)F)cc1)c1ccccc1)CC(=O)O", "values": [{"measurement": "Potency", "setting": "[1]", "value": "inactive"}, {"measurement": "Potency", "setting": "[2]", "value": "inactive"}, {"measurement": "outcome", "setting": "[3]", "value": "inactive"}, {"measurement": "Potency", "setting": "[4]", "value": "inactive"}, {"measurement": "Potency", "setting": "[5]", "value": "inactive"}, {"measurement": "Potency", "setting": "[6]", "value": "inactive"}, {"measurement": "activity, negative = inhibition", "setting": "[7]", "value": -7.4, "unit": "%"}]}, {"molecule": "CCCCCC(O)CCCC(=O)O", "note": "(configuration not stated)", "values": [{"measurement": "Potency", "setting": "[1]", "value": "inactive"}, {"measurement": "Potency", "setting": "[2]", "value": "inactive"}, {"measurement": "outcome", "setting": "[3]", "value": "inactive"}, {"measurement": "Potency", "setting": "[4]", "value": "inactive"}, {"measurement": "Potency", "setting": "[5]", "value": "inactive"}, {"measurement": "Potency", "setting": "[6]", "value": "inactive"}, {"measurement": "Potency", "setting": "[10]", "value": "inactive"}, {"measurement": "activity, negative = inhibition", "setting": "[7]", "value": -6.03, "unit": "%"}]}, {"molecule": "Cc1ccccc1/C=C/C1=NCCN1", "values": [{"measurement": "Potency", "setting": "[1]", "value": "inactive"}, {"measurement": "Potency", "setting": "[2]", "value": "inactive"}, {"measurement": "outcome", "setting": "[3]", "value": "inactive"}, {"measurement": "Potency", "setting": "[4]", "value": "inactive"}, {"measurement": "Potency", "setting": "[5]", "value": "inactive"}, {"measurement": "Potency", "setting": "[8]", "value": "inactive"}, {"measurement": "activity, negative = inhibition", "setting": "[7]", "value": -11.5, "unit": "%"}]}, {"molecule": "NCCNS(=O)(=O)c1cccc2c(Cl)cccc12", "values": [{"measurement": "Potency", "setting": "[1]", "value": "inactive"}, {"measurement": "Potency", "setting": "[2]", "value": "inactive"}, {"measurement": "outcome", "setting": "[3]", "value": "inactive"}, {"measurement": "Potency", "setting": "[4]", "value": "inactive"}, {"measurement": "Potency", "setting": "[5]", "value": "inactive"}, {"measurement": "Potency", "setting": "[8]", "value": "inactive"}, {"measurement": "Potency", "setting": "[10]", "value": "inactive"}, {"measurement": "activity, negative = inhibition", "setting": "[7]", "value": -9.52, "unit": "%"}]}, {"molecule": "CNc1ncnc2c1ncn2[C@H]1C[C@H](OP(=O)(O)O)[C@@H](COP(=O)(O)O)O1", "values": [{"measurement": "Potency", "setting": "[1]", "value": "inactive"}, {"measurement": "Potency", "setting": "[2]", "value": "inactive"}, {"measurement": "outcome", "setting": "[3]", "value": "inactive"}, {"measurement": "Potency", "setting": "[4]", "value": "inactive"}, {"measurement": "Potency", "setting": "[5]", "value": "inactive"}, {"measurement": "Potency", "setting": "[6]", "value": "inactive"}, {"measurement": "activity, negative = inhibition", "setting": "[7]", "value": -15.5, "unit": "%"}]}, {"molecule": "CN(C)CCCc1cc(C(=O)Nc2ccc(-c3ccncc3)cc2)ccc1O", "values": [{"measurement": "Potency", "setting": "[1]", "value": "inactive"}, {"measurement": "Potency", "setting": "[2]", "value": "inactive"}, {"measurement": "outcome", "setting": "[3]", "value": "inactive"}, {"measurement": "Potency", "setting": "[4]", "value": "inactive"}, {"measurement": "Potency", "setting": "[5]", "value": "inactive"}, {"measurement": "Potency", "setting": "[8]", "value": "inactive"}, {"measurement": "activity, negative = inhibition", "setting": "[7]", "value": -5.29, "unit": "%"}]}]}
